# From PubChem
# Vif-A3G inh – qHTS for Inhibitors of Vif-A3G Interactions: qHTS; DNA dC->dU-editing enzyme APOBEC-3G (Homo sapiens), Q9HC16; HeLa A3G-eYFP + Vif (tagged APOBEC3G with the HIV-1 protein that degrades it), YFP fluorescence, overnight; Potency, µM (titrated, usually from 46.1 µM), for inactives: at the top dose activity, negative = active, hits mostly inhibitors; 0.076% of 410,000 active; AID 602310, 2012; also: potency is read from the fitted curve at half-maximal effect; % is scaled to controls: 0 for no effect and ±100 for the full control effect; nearly all actives have a fitted effect of over 60% in size
# Target sequence (Q9HC16 whole entry, looked up): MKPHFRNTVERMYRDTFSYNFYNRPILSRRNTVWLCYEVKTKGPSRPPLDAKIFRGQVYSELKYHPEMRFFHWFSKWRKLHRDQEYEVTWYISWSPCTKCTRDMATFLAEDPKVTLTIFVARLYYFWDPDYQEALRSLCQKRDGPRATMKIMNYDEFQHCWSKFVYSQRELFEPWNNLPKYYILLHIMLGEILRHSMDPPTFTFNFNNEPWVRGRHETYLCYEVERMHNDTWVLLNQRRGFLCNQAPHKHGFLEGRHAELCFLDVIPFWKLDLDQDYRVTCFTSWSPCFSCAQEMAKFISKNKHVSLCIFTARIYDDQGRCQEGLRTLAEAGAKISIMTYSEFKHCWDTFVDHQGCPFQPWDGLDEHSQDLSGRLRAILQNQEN
#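 HeLa cells stably expressing Vif and C-terminally eYFP-tagged A3G, seeded overnight at 37 deg C, then exposed to compound by pintool overnight at 37 deg C. Rise in yellow fluorescence (Ex 488/Em 500-530, Acumen) marks blocked Vif-driven A3G degradation.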
# S-ASM inh – Inhibitors of Secretory Acid Sphingomyelinase (S-ASM): qHTS. Sphingomyelin phosphodiesterase (Homo sapiens), P17405. placental ASM, HMU-PC fluorogenic substrate, 60 min. Potency, µM (highest dose often 57.5 µM), for the others: at the top dose activity change, negative = inhibition, hits mostly inhibitors. 0.006% of 340,000 active; also: potency is read from the fitted curve at half-maximal effect
#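 Steps: dispense placental human ASM, pin compound, wait 10 min at room temperature, add HMU-PC0 substrate at 9 uM final, incubate 60 min at 37 °C, add stop solution raising pH to 10, read fluorescence.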
# Akt phos inh – HTS Assay for Inhibitors of Akt Phophorylation: Primary Screen; 0.32% of 360,000 active; activity change, % for hits at 50 µM; Neuro2A IGF-stimulated pAkt S473 HTRF, 20 min; active compounds read low; in the data active = activity change below about -80%; inconclusive = mostly about -51% to -80%; also: % is scaled to controls: 0 for no effect and ±100 for the full control effect
#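 Single-point screen (50 µM final compound) in Neuro2A cells stimulated 20 min with 6 nM IGF at 37 deg C. After lysis, Ser473-phosphorylated Akt read by HTRF (ex 330 nm, em 615/665 nm) as the 665/615 ratio.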
# TSG101-PTAP inh – qHTS Assay for Iinhibitors of HIV-1 Budding by Blocking the Interaction of PTAP/TSG101; Tumor susceptibility gene 101 protein (Homo sapiens), Q99816; Fluorescence polarization, FITC-PTAP peptide / Tsg101 binding; Potency, µM (highest dose often 115 µM), inactives show top-dose activity change, negative = inhibition, most hits filed as inhibitors; 340,000 tested, under 10 active; AID 493005, 2010; active = well fitted inhibition curve with a large enough effect in the main read-out, with a control signal flat, not every such curve was filed as active; inconclusive = small, poorly fitted or top-dose-only effect, or effect the other way, or a change in a side signal; inactive = no such curve, though single readings can be large or run the other way; also: potency is read from the fitted curve at half-maximal effect; % of control where 0% means no effect
# Target sequence (Q99816 whole entry, looked up): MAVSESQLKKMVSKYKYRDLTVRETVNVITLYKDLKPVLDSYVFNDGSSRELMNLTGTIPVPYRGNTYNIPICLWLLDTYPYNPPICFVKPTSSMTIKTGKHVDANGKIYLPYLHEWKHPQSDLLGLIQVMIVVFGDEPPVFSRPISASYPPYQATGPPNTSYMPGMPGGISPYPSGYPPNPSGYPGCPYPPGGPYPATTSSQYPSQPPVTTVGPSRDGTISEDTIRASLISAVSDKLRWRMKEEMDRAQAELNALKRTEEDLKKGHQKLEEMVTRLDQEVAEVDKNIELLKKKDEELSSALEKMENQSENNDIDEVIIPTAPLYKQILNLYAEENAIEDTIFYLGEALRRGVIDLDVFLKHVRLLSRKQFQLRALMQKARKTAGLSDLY
#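 Steps: Tsg101 binding domain dispensed (10 uM final), compounds pinned in DMSO, FITC-labeled PTAP-motif peptide added (50 nM final); after 20 min binding at room temperature, polarization measured.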
# ALOX12 inh – Primary qHTS assay for inhibitors of human arachidonate 12S-lipoxygenase (ALOX12): Round 2; Polyunsaturated fatty acid lipoxygenase ALOX12 (Homo sapiens), P18054; purified 12hLO, xylenol orange hydroperoxide absorbance; Potency, µM (top dose mostly 108 µM), without a hit: top-dose activity change, negative = inhibition, hits mostly inhibitors; 1.1% of 580,000 active; AID 1671190, 2021; also: potency is read from the fitted curve at half-maximal effect; % is scaled to controls: 0 for no effect and ±100 for the full control effect
#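 Hydroperoxide product was detected by ferrous iron/xylenol orange as the 573 to 405 nm absorbance ratio. Arachidonic acid at 40 uM (final) was turned over for 30 min at room temperature by 150 nM human 12hLO, pH 7.0 Hepes buffer, after 15 min compound preincubation.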
# Vif-A3F inh – qHTS for Inhibitors of Vif-A3F Interactions: qHTS. HeLa A3F-eYFP + Vif (tagged APOBEC3F with the HIV-1 protein that degrades it), YFP fluorescence increase. Potency, µM (highest dose often 46.1 µM), for the others: at the top dose activity, negative = active. 0.2% of 390,000 active. AID 602313, 2012; also: potency is read from the fitted curve at half-maximal effect; % of control where 0% means no effect; nearly all actives have a fitted effect of over 65% in size
#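 HeLa cells stably expressing A3F-eYFP plus Vif, plated and incubated overnight at 37 deg C, then exposed to compounds overnight at 37 deg C. Blocked degradation read as raised yellow fluorescence (Ex 488/Em 500-530).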
# * hit, by the source's call; i = inactive; ? = inconclusive; . = no result given; ! = a repeat was not active; [ ] = dose if it differs, or a comment. Rows were chosen to be rich in hits. Some 1.4% of all compounds tested hit in one or more screens of this group. Unless noted, calls follow the shape of the dose curve; as a rule, active = well fitted curve in the direction sought with a large enough effect; inconclusive = small, poorly fitted or top-dose-only effect, or another doubt; inactive = no such curve, though single readings can be large; an effect the other way counts as inactive or inconclusive.
SMILES,Vif-A3G inh,S-ASM inh,Akt phos inh,TSG101-PTAP inh,ALOX12 inh,Vif-A3F inh
CCN1CCN(CC(=O)Nc2ccc(OC(F)(F)F)cc2)CC1,2%,-5%,i,1%,0.5µM*,9%
Cc1c(Cl)cccc1NC(=S)NCCc1ccccn1,-1%,-2%,i,-1%,0%,5%
Cc1c2ccccc2nc2c(F)c(NC(C)C)c(F)c(F)c12,?,-12%,i,?,?,13µM*
COCCn1nnnc1C(c1ccc(OC)cc1OC)N1CCN(c2ccccc2)CC1 (stereo unspecified),-2%,4%,i,-4%,0%,7%
COc1cc(C(=O)NC2CCCc3c2[nH]c2ccccc32)cc(OC)c1OC (stereo unspecified),.,.,.,.,35µM*,.
Cc1ccc(C=NNC(=O)c2cc(-c3cccnc3)nc3ccccc23)o1,?,-3%,i,-14%,10µM*,0%
O=C(CCN(Cc1ccco1)C1CCCC1)Nc1ccccc1,.,.,.,.,-3%,.
O=C(NC(=S)Nc1c(Cl)cc(Cl)cc1Cl)c1ccccc1,2%,.,i,.,35µM*,4.5µM*
Cc1ccc(Cn2c(=O)c3cccnc3n(Cc3ccc(C)cc3)c2=O)cc1,2%,.,.,.,-15%,1%
Cc1c2ccccc2nc2c(F)c(NCCO)c(F)c(F)c12,?,-4%,i,?,-21%,?
COc1cccc(C2NC(=S)NC3=C2CCc2ccccc23)c1 (stereo unspecified),-1%,9%,i,0%,?,-25%
Cc1[nH]c2ccc(Cl)cc2c1C,.,.,.,.,-21%,.
CCOC(=O)c1cc(-c2ccccc2)sc1NC(=O)COC,-7%,-3%,i,-2%,-6%,6%
CCOC(=O)C1Nc2ccc(Br)cc2C2C=CCC12 (stereo unspecified),-1%,-2%,i,-3%,?,-1%
O=Cc1sc(Nc2ccccc2)nc1Cl,?,5%,i,13%,-12%,25µM*
N#C/C(=C/c1ccc(N2CCOCC2)o1)c1ccc(Br)cc1,?,?,i,?,5.6µM*,.
OCC1(Cc2ccccc2)CCN(CCCC2CCCC2)CC1,-7%,2%,i,-3%,?,1%
CC(=O)NC(Cc1ccccc1)Cc1ccccc1,0%,-2%,i,-5%,0%,8%
Cc1ccc(CNc2ccc3c(c2)OCO3)cc1,22µM*,17%,.,?,.,25µM*
CC(C)c1ccc2oc(-c3cc(N)ccc3O)nc2c1,-1%,-5%,i,-7%,?,-3%
CSc1nc2c(=S)[nH]c(=S)[nH]c2s1,0%,.,i,.,14µM*,.
COc1ccc(C(C#N)=C2C=C(Cl)C(=NO)C=C2Cl)cc1,-16%,.,i,.,?,-14%
COc1ccccc1Nc1nc(Cl)c(C=O)s1,?,3%,i,3%,-23%,?
O=C(CCCN1C(=O)/C(=C\c2ccco2)SC1=S)Nc1ccc(O)cc1C(=O)O,-1%,-4%,i,0%,28µM*,17%
CCc1ccc(N2C=C(C(=O)OC)C(c3ccccc3F)C(C#N)=C2N)cc1 (stereo unspecified),.,.,i,.,45µM*,.
SMILES,Vif-A3G inh,S-ASM inh,Akt phos inh,TSG101-PTAP inh,ALOX12 inh,Vif-A3F inh
N#Cc1cccc(NC(=O)NCc2ccncc2)c1,.,.,.,.,29%,.
Cc1ncc(C(O)c2ccc(N(C)C)cc2)n1Cc1ccccc1 (stereo unspecified),0%,.,i,.,0%,-6%
Cc1ccc(OCc2nc(-c3ccccc3OCC(=O)N3CCCC(C)C3)no2)cc1 (stereo unspecified),.,.,.,.,-45%,.
CC12CCC(C[N+](C)(C)C1)C2(C)C (stereo unspecified),3%,4%,i,-2%,?,-3%
COc1ccc(CC(=O)NC2CCCc3c2[nH]c2c(Cl)cccc32)cc1OC (stereo unspecified),.,.,.,.,-10%,.
O=C(NCc1ccccn1)C1CCCN(Cc2cnn(-c3ccccc3)c2-n2cccc2)C1 (stereo unspecified),-1%,2%,-98%*,-1%,.,10%
Cc1ccc(N)c(OCC(F)(F)F)c1,.,.,.,.,12%,.
COc1ccc(Cn2c3ccc(OC)cc3c3nc4ccccc4nc32)cc1,-5%,-2%,i,?,?,?
O=C(Nc1nnc(-c2ccco2)s1)C1CCCCC1,1%,2%,.,-6%,94%,2%
Cc1ccc(NC(=O)CO/N=C/c2ccc(N(C)C)cc2)cc1,?,5%,i,15%,-27%,25µM*
CC(=NNC(=S)N1CCCC1)c1ccccn1,-18%,.,i,.,18µM*,5%
O=C(O)CSc1cc(NS(=O)(=O)c2ccc(Cl)cc2)c2ccccc2c1O,-3%,?,i,-7%,2.8µM*,?
CCc1c(C)sc(NC(=O)c2ccoc2C)c1C(N)=O,2%,1%,i,-1%,11µM*,2%
CNC(=O)c1ccc(CNCc2ccco2)cc1,.,.,.,.,-16%,.
O=C(CSc1ncc(-c2ccc(Cl)cc2)o1)Nc1cccc(F)c1,.,.,.,.,-12%,.
CC(=O)Nc1sc(/C(C#N)=C\c2cccc(Cl)c2)nc1-c1ccc(C)cc1,4µM*,5%,i,?,-9%,10µM*
CCN(CC(=O)Nc1c(F)cccc1F)C(=O)/C=C/c1ccc2ccccc2n1,-4%,-3%,i,-2%,32µM*,0%
CCC(C)NC(=O)c1csc2c1CCCCC2 (stereo unspecified),-3%,6%,i,-6%,-6%,-1%
COc1cccc(C(=O)/C(C#N)=C\c2ccc(F)c(Br)c2)c1,.,.,.,.,18µM*,.
CCOC(=O)c1cc(CC)sc1NC(=O)c1ccc2c(c1)OCCO2,0%,7%,-113%*,-2%,-23%,1%
O=[N+]([O-])c1cccc(NN=Nc2ccccc2)c1,-5%,-12%,i,-6%,16µM*,4%
Cc1cc(N/N=C/c2cccc(Cl)c2)nc(-n2nc(C)cc2C)n1,0%,-3%,i,0%,204%,-6%
Cc1cc2nc(-c3ccc(SCC(=O)Nc4ccc(S(=O)(=O)N5CCCC5)cc4)nc3)[nH]c2cc1C,-7%,16%,i,16%,-15%,11µM*
COCCN=c1scc(-c2ccco2)n1/N=C/c1ccc(O)c(O)c1O,-11%,-7%,i,1%,?,?
Cc1cccc(-n2cc[nH]c2=S)c1C,0%,6%,i,0%,50µM*,-10%
